High-throughput results as filed in PubChem BioAssay.
IEC-6 tox-1: IEC-6 cytotoxicity, counter-screen for KLF5 inhibitors; luminescence viability; inhibition, % at 5 µM; 290,000 tested, 0.78% active; AID 1825;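 also: 0% = plate median of test compound wells and 100% = cytotoxic reference compound wells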
aSyn UTR inh: MLPCN primary screen, SNCA 5' untranslated region | alpha-synuclein 5'UTR reporter, inhibitor activity | inhibition, % (tested at 7.5 µM) | 300,000 tested, 0.82% active | AID 1813; in the data active = inhibition above about 60%; inconclusive = no clear call, values can overlap the other calls;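 also: H4 neuroglioblastoma cells stably carrying SNCA 5'UTR luciferase fusion; 0% = DMSO wells and 100% = positive control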
BaF3 parental: counter-screen for JAK2V617F inhibitors: parental Ba/F3 viability inhibitors; CellTiter-Glo ATP luminescence; inhibition, % at 5.6 µM; 220,000 tested, 1.1% active;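 active = inhibition above a per-campaign cutoff, the mean inhibition of all tested compounds plus 3 SD, cut at about 27% in these data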;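 also: 0% = DMSO wells and 100% = JAK Inhibitor I control wells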
Ba/F3 V617F tox: lowers viability of Ba/F3 cells expressing EpoR and JAK2V617F. 220,000 tested, 1.1% active. ATP luminescence. inhibition, % at 5.6 µM;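 active = inhibition above the campaign mean plus 3 SD over all tested compounds, cut at about 24% in these data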;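 also: cytokine-independent growth of Ba/F3 cells driven by EpoR plus mutant JAK2; 0% = DMSO-treated cells and 100% = JAK inhibitor I control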
APP 5UTR inh: APP translation inhibition. SH-SY5Y APP 5'UTR-luciferase reporter, luminescence. inhibition, % at 2 µM. 190,000 tested, 0.82% active;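 active = inhibition above a set limit, derived from the sample mean plus 3 SD, cut at about 45% in these data; inconclusive = one replicate passes the limit while the other fails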
KLF5 inhibitor: suppresses KLF5 promoter-driven expression | DLD-1 KLF5 promoter-luciferase reporter, luminescence | inhibition, % at 5 µM | 290,000 tested, 0.23% active | AID 1700;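 active = inhibition above a per-plate limit of that plate's mean compound inhibition plus 3 SD, cut at about 60% in these data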;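 also: 0% = DMSO wells and 100% = LY294002 at 200 µM; higher means less KLF5 promoter-driven luciferase light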
KLF5 confirm: KLF5 inhibition, confirmation assay. DLD-1 KLF5 promoter firefly luciferase reporter, luminescence. 610 tested, 79% active. shares compounds with KLF5 inhibitor. inhibition, % at 4 µM;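 active = inhibition above a set limit taken from the earlier primary screen, cut at about 63% in these data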;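 also: 0% = DMSO wells and 100% = LY294002 at 200 µM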
IEC-6 tox-2: kills rat IEC-6 cells in KLF5 counter-screen; shares compounds with KLF5 inhibitor; IEC-6 rat intestinal cells, viability luminescence; inhibition, % at 4 µM; 610 tested, 56% active; in the data active = inhibition above about 23%;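 also: cells exposed to compounds for 48 hours before viability read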
IEC-6 tox confirm: IEC-6 cytotoxicity, confirmation assay; shares compounds with IEC-6 tox-1; IEC-6 rat intestinal epithelial viability, luminescence; inhibition, % at 5 µM; 1,900 tested, 63% active; AID 1907;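 also: 0% = vehicle and 100% = reference cytotoxic drug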
* hit, by the source's call; ? = inconclusive; nt = not tested or not shown. Only some compounds are listed: those with a hit (about 2.2% of all), similar ones and a draw of the others. Rule as the data show it, unless noted: active = inhibition above about 22%; inactive = the rest.

SMILES | IEC-6 tox-1 | aSyn UTR inh | BaF3 parental | Ba/F3 V617F tox | APP 5UTR inh | KLF5 inhibitor | KLF5 confirm | IEC-6 tox-2 | IEC-6 tox confirm
CC[n+]1ccc(/C=C2\Sc3ccccc3N2CCCS(=O)(=O)[O-])c2ccccc21 | -1 | -2 | 2 | 1 | -11 | -21 | nt | nt | nt
Oc1c(C(c2cccs2)N2CCN(c3ccccc3)CC2)ccc2cccnc12 (configuration not stated) | 0 | nt | 83* | 98* | 59* | 69* | -20 | -6 | nt
CCc1nc2ccccc2c(C(=O)O)c1C | -4 | -6 | 1 | 3 | -9 | 1 | nt | nt | nt
Cc1cc(C(=O)N/N=C/c2c(C)nn(-c3ccccc3)c2C)c(C)o1 | 2 | -69 | -3 | -4 | nt | -41 | nt | nt | nt
Cc1c(C(=O)OCCOC(C)C)[nH]c2c1C(=O)CC(c1ccco1)C2 (configuration not stated) | 89* | 36 | 86* | 81* | 96* | 77* | 85* | 67* | 60*
O=C1c2ccccc2C(=O)c2[nH]cnc21 | 5 | 18 | 6 | -2 | nt | -30 | nt | nt | nt
CCOc1ccc(-c2ccc(SC)nn2)cc1 | 10 | 76* | 12 | 10 | -77 | 78* | 60 | 14 | nt
Cc1ccc(C=Nc2ccccc2C(N)=O)s1 | 81* | -36 | 67* | 66* | 16 | 63* | 60 | 32* | nt
O=C1CCCCC1Sc1nnc(-c2ccc3c(c2)OCO3)o1 (configuration not stated) | 6 | 33 | 8 | 5 | -178 | 66* | 40 | -2 | nt
Cc1cccc2c(C(=O)N3CCN(c4ccccc4)CC3)cc(-c3ccncc3)nc12 | 71* | 94* | nt | nt | nt | 64* | 71* | 46* | 53*
O=C(O)c1cc(S(=O)(=O)N2CCN(C(c3ccccc3)c3ccccc3)CC2)ccc1Cl | -8 | 2 | nt | nt | nt | -22 | nt | nt | nt
COc1ccc(OC)c(Nc2cc(C)nc3nc(C)nn23)c1 | 4 | -10 | 7 | -2 | -1 | 92* | 81* | 0 | nt
N#Cc1ccc(-c2nc3cc(Cl)ccc3c(=O)n2O)cc1 | 0 | -1 | nt | nt | nt | -13 | nt | nt | nt
O=C(N/N=C/c1ccccc1O)c1ccc2c(c1)OCO2 | 76* | -47 | nt | nt | nt | 72* | 4 | 12 | 19
C/C(=N\Nc1cc(N2CCOCC2)ncn1)c1ccc(O)cc1 | -3 | -18 | nt | nt | nt | -45 | nt | nt | nt
O=C(OCc1cnc(Cl)s1)c1ccccc1Cl | -15 | -19 | 8 | 1 | -8 | -24 | nt | nt | nt
COc1cc(/C=N/O)ccc1OCc1ccc(C(=O)O)cc1 | 0 | 116* | 4 | 0 | 82* | 84* | 95* | 0 | nt
COc1cc(OC)cc(C(=O)NNC(=O)CCC(=O)c2cccs2)c1 | -1 | 5 | nt | nt | nt | 1 | nt | nt | nt
CCCc1cc(=O)[nH]c2nnc(SCC(=O)Nc3cccc(NC(C)=O)c3)n12 | nt | -2 | nt | nt | nt | nt | nt | nt | nt
Oc1c(CN2CCN(c3ccccc3)CC2)cc(Br)c2cccnc12 | 13 | 85* | 12 | 20 | nt | 52 | 57 | 15 | nt
COc1ccc(CCN2CC(C(=O)Nc3ccccc3F)CC2=O)cc1OC (configuration not stated) | nt | 13 | nt | nt | nt | nt | nt | nt | nt
Cc1nnc(SCc2cc(=O)[nH]c(/N=C(\N)Nc3ccccc3)n2)s1 | 1 | 4 | 2 | -4 | nt | -25 | nt | nt | nt
Cc1ccc2[nH]c(CNC(=O)C3CCCCC3)cc2c1 | 7 | 4 | nt | nt | nt | -37 | nt | nt | nt
COc1cccc(/C=N/Nc2ccc([N+](=O)[O-])cn2)c1O | 10 | 102* | nt | nt | nt | 85* | 72* | 7 | nt
NC(=O)CSc1nc2ccccc2c(=O)n1CCc1ccccc1 | 5 | -17 | nt | nt | nt | -17 | nt | nt | nt
